PubChem BioAssay (NCI)
The panel holds about 83,000 compounds, 20% with a hit somewhere; the sample as a whole holds those more often.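 Method: cells in 96-well plates; compound added at one concentration; 48 h incubation; percent growth measured; values under 10 scored active.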 Values without a mark were called inactive. Active and inactive are the calls of the source.

Experiments:
Experiment in all cases: NCI-60 one-dose screen, 48 h (100 = growth as untreated, 0 = no growth, -100 = all killed)
Settings in all cases: 10 µM unless noted
SK-MEL-2 melanoma = test system: SK-MEL-2 melanoma
EKVX NSCLC = test system: EKVX NSCLC
SN12C renal = test system: SN12C renal
UO-31 renal = test system: UO-31 renal
TK-10 renal = test system: TK-10 renal
CAKI-1 renal = test system: CAKI-1 renal
A498 renal = test system: A498 renal
CCRF-CEM leukemia = test system: CCRF-CEM leukemia
MOLT-4 leukemia = test system: MOLT-4 leukemia
RPMI-8226 leukemia = test system: RPMI-8226 leukemia
OVCAR-8 ovarian = test system: OVCAR-8 ovarian
OVCAR-5 ovarian = test system: OVCAR-5 ovarian
OVCAR-4 ovarian = test system: OVCAR-4 ovarian
SK-OV-3 ovarian = test system: SK-OV-3 ovarian
IGROV1 ovarian = test system: IGROV1 ovarian
OVCAR-3 ovarian = test system: OVCAR-3 ovarian
HS 578T breast = test system: HS 578T breast
NCI/ADR-RES ovarian = test system: NCI/ADR-RES ovarian
ACHN renal = test system: ACHN renal
SR leukemia = test system: SR leukemia

Structure (SMILES) | growth (SK-MEL-2 melanoma) | growth (EKVX NSCLC) [%] | growth (SN12C renal) | growth (UO-31 renal) | growth (TK-10 renal) | growth (CAKI-1 renal) | growth (A498 renal) | growth (CCRF-CEM leukemia) | growth (MOLT-4 leukemia) | growth (RPMI-8226 leukemia) | growth (OVCAR-8 ovarian) | growth (OVCAR-5 ovarian) | growth (OVCAR-4 ovarian) | growth (SK-OV-3 ovarian) | growth (IGROV1 ovarian) | growth (OVCAR-3 ovarian) | growth (HS 578T breast) | growth (NCI/ADR-RES ovarian) | growth (ACHN renal) | growth (SR leukemia)
O=S(=O)(Nc1ccc(Cl)cc1Cl)c1ccc(-c2cnc(C3CC3)o2)cc1 | 33.3% | 38.1 | 51.4% | 53.7% | 48.4% | 38.8% | -21% (active) | 18.6% | 24.3% | 21.6% | 26.5% | 40.2% | 52.6% | 41.6% | 29.2% | -17.8% (active) | 9.44% (active) | 0.514% (active) |  | 
CCCNc1nc(SC)nc(-c2cccc(N)c2)c1C#N | 111% | 82.6 | 90.1% | 76.8% |  | 73% | 72.4% | 108% | 101% | 103% | 99.1% | 101% | 92.4% | 93.7% | 92.2% | 110% | 93.1% | 101% | 97.7% | 
CCN(CC)CCC(=O)c1ccc(OC)c2ccccc12 | 91.7% | 94 | 106% | 62.3% |  | 88.7% | 124% | 18.7% | 29.1% | 8.95% (active) | 89.6% | 91.1% | 98.4% | 98.3% | 91.6% | 109% | 95.9% | 98.8% | 105% | -6.8% (active)
CN1CCN(Cc2ccc(NC(=O)c3[nH]ncc3Nc3ncnc4[nH]ccc34)cc2)CC1 | -12.3% (active) | 13 | 13.3% | 3.55% (active) | -61.8% (active) | -1.63% (active) | -59% (active) |  | -20.9% (active) | -10.4% (active) | 6.62% (active) | 11.6% | -21.7% (active) | 18.5% | 16.4% | -57.6% (active) | -3.22% (active) | 71.2% |  | -17% (active)
O=C1/C(=C\c2cn(C(=O)c3ccc(Cl)cc3)c3ccccc23)c2ccccc2N1c1c(Cl)cccc1Cl | 103% | 97.8 | 89.5% | 77% | 119% | 86.4% | 103% |  | 89.6% | 101% | 113% | 94.3% | 99.5% | 116% | 99.2% | 116% | 107% | 99.7% |  | 99.6%
O=C(COCc1c(-c2ccccc2)no[n+]1[O-])Nc1ccc(C(=O)/C=C/c2ccc3c(c2)OCO3)cc1 | 134% | 108 | 102% | 87.4% |  | 91.7% | 111% | 82.4% | 77.2% | 74.2% | 87.5% | 99.4% | 114% | 112% | 95.2% | 113% | 101% | 106% | 94.6% | 
CC(C)n1cc2c(N)ncnc2n1 | 89.5% | 88.1 | 98.2% | 90% |  | 79.4% | 126% | 109% | 98.2% | 107% | 108% | 109% | 95.5% | 106% | 107% | 104% | 105% | 107% | 105% | 97.5%
CCCCN(CCCC)Cc1c(C)[nH]c2cc(OC)ccc2c1=O | 110% | 104 | 104% | 81.2% |  | 99.1% | 95.8% | 95.8% | 90.9% | 99.7% | 91.9% | 119% | 106% | 92.2% | 113% | 96.6% | 103% | 104% | 110% | 92.8%
C/C(=C(/c1ccc(O)cc1)c1ccc(OCCN2CCCC2)cc1)c1ccccc1 | 63.1% | 62.5 | 72.4% | 55.3% |  | 65.1% | 80.5% | 60.7% | -1.64% (active) | 11.9% | 83% | 80.5% | 54.5% | 80.1% | 76.1% | 74% | 66.8% | 62.9% | 68.5% | -11.3% (active)
O=C(Nc1ccc(Nc2cc(Nc3ccccc3)ncn2)cc1)Nc1cc(C(F)(F)F)ccc1F | 82.8% | 80.5 | 78.5% | 65.6% |  | 74.4% | 75.3% | 71.7% | 63.6% | 65.1% |  | 78.1% | 71.2% | 101% |  | 88.5% | 78.9% | 81.1% | 66.9% | 42%
O=c1c(/C=C/c2ccco2)nnc(SCCN2CCOCC2)n1/N=C/c1ccc([N+](=O)[O-])cc1 | 106% | 81.6 | 102% | 71.3% |  | 106% | 103% | -20.4% (active) | 81.2% | 67% | 94% | 103% | 97.2% | 95% |  | 108% | 96.9% | 101% | 99.7% | 33.6%
O=C(/C=C/c1ccc(Cl)cc1)c1ccc(O)c(CN2CCN(c3cc4c(cc3F)c(=O)c(C(=O)O)cn4C3CC3)CC2)c1 | 68.6% | 62.4 | 26.8% | 33.4% | 73.8% | 45.5% | 39.9% |  | 66% | 16.5% | 27.4% | 77.5% | 89.2% | 73.8% | 51.6% | 73.9% | 47% | 65.7% |  | 
O=C(NCc1cccc(C(F)(F)F)c1)[C@H](CCC(=O)N1CCN(C2CCCCC2)CC1)N1C(=O)[C@@H](N2C(=O)OC[C@@H]2c2ccccc2)[C@H]1/C(Cl)=C/c1ccccc1 | 34.8% | 53.8 | 37.1% | 27.5% |  | 62.4% | 46.9% | 33.9% | 21.4% | 14.1% | 64.3% | 87% | 51.6% | 56% | 36.8% | 47.6% | 50% | 35.7% | 58.4% | -36.3% (active)
O=C1c2cc3c(cc2-c2c1c1cc(F)c(F)cc1c(=O)n2C[C@H](O)CO)OCO3 | -26% (active) | 14.7 | -12.6% (active) | -56.8% (active) |  | -4.95% (active) | -79.4% (active) | -10.9% (active) | -26% (active) | -0.801% (active) | 4.44% (active) | 4.09% (active) | 7.88% (active) | -4.97% (active) | 8.38% (active) | -8.12% (active) | 42.1% | -17% (active) | -61.5% (active) | -16.5% (active)
c1ccc2sc(SCCCn3ccnc3)nc2c1 | 68.7% | 90.5 | 84.2% | 84.9% |  | 98% | 80.6% | 81.6% | 95.6% | 79% | 88.2% | 118% | 93.2% | 90.2% | 103% | 86.4% |  | 94.2% | 100% | 87.9%
